Results published in PubChem BioAssay (NCI).
About 79,000 compounds went through this panel and 15% of them were active in at least one assay; those are over-represented in the sample as a whole. A number with no mark means an inactive call. Calls of active or inactive are those of the source. Cut-off read from the data, not from the text of the source: active = growth inhibition above about 70%; inactive = the rest.

Assays:
[1] = NCI Yeast Anticancer Drug Screen. Data for the rad50 strain (AID 155);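 note: 0% = growth of vehicle-only cultures of the same strain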; conditions: S. cerevisiae rad50 strain growth inhibition, hits give high values
How it was run: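 Cells are treated with compound, grown, and their growth is then scored against vehicle-only cultures of the same repair-deficient yeast strain.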

[2] = NCI Yeast Anticancer Drug Screen. Data for the mec2-1 strain (AID 157); conditions: S. cerevisiae mec2-1 strain, hits give high values
How it was run: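 Readout is yeast growth inhibition, normalised to vehicle-treated controls, in the mec2-1 strain exposed to compound.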

[3] = NCI Yeast Anticancer Drug Screen. Data for the sgs1 mgt1 strain (AID 161);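 note: 0% = growth of cultures given vehicle only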; conditions: S. cerevisiae sgs1 mgt1 strain, hits give high values
How it was run: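 Percent growth inhibition was derived by comparing compound-exposed mutant yeast with vehicle-exposed cultures. The strain carries alterations in DNA damage repair.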

[4] = NCI Yeast Anticancer Drug Screen. Data for the cln2 rad14 strain (AID 165);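 note: 0% = growth equal to vehicle treated cultures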; conditions: S. cerevisiae cln2 rad14 strain, hits give high values
How it was run: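 Relative to vehicle controls, growth inhibition of compound-treated cln2 rad14 yeast was recorded.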

[5] = NCI Yeast Anticancer Drug Screen. Data for the bub3 strain (AID 167); conditions: S. cerevisiae bub3 mutant strain, hits give high values
How it was run: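 Part of a panel of yeast mutants defective in DNA damage repair or cell cycle regulation. Each strain is grown with compound, and inhibition is calculated relative to solvent-treated cultures.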

[6] = NCI Yeast Anticancer Drug Screen. Data for the mlh1 rad18 strain (AID 175); conditions: S. cerevisiae mlh1 rad18 strain growth inhibition, hits give high values
How it was run: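 Test agents were incubated with a yeast strain of defined genotype (DNA damage repair defect). Inhibition of growth was derived by comparison with vehicle-exposed cultures.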

[7] = at 5.0 µM (retest, dose inferred, filed as 0.5)
[8] = at 50.0 µM (retest, dose inferred, filed as 5.0)

| SMILES | growth inhibition [1, 7] | growth inhibition [1, 8] | growth inhibition ([1]; at 50.0 µM) | growth inhibition [2, 7] | growth inhibition [2, 8] | growth inhibition ([2]; at 50.0 µM) | growth inhibition [3, 7] | growth inhibition [3, 8] | growth inhibition ([3]; at 50.0 µM) | growth inhibition [4, 7] | growth inhibition [4, 8] | growth inhibition ([4]; at 50.0 µM) | growth inhibition [5, 7] | growth inhibition [5, 8] | growth inhibition ([5]; at 50.0 µM) | growth inhibition [6, 7] | growth inhibition [6, 8] | growth inhibition ([6]; at 50.0 µM) |
| --- | --- | --- | --- | --- | --- | --- | --- | --- | --- | --- | --- | --- | --- | --- | --- | --- | --- | --- |
| COc1ccc(C2COc3c(ccc(O)c3O)C2)cc1OC (configuration not stated) | -14% | 28% | 25.2% | 1% | 55% | 43.6% | -3% | 66% | 40.1% | 0% | 41% | 55.7% | 0% | 26% | 32.9% | 0% | 74% (active) | 40.2% |
| Cc1cc(NCCCN(C)C)c2cc3ccc4cccc5ccc(c2n1)c3c45 | 1% | 54% | 95.2% (active) | -12% | 23% | 90.4% (active) | -3% | 47% | 94.8% (active) | -2% | 25% | 63.8% | -2% | 20% | 94.5% (active) | -2% | 58% | 97.3% (active) |
| Cc1ccc(S(=O)/C=C/S(=O)(=O)c2ccc(C)cc2)cc1 (configuration not stated) | 99% (active) | 99% (active) | 99.3% (active) | 99% (active) | 100% (active) | 99.6% (active) | 100% (active) | 100% (active) | 99.5% (active) | 98% (active) | 100% (active) | 99.5% (active) | 99% (active) | 100% (active) | 99.6% (active) | 100% (active) | 100% (active) | 99.5% (active) |
| Clc1ccc(OCCC(Cn2ccnc2)c2ccc(Cl)cc2Cl)c(Cl)c1 (configuration not stated) | 94% (active) | 98% (active) | 66% | 91% (active) | 99% (active) | 55.9% | 94% (active) | 98% (active) | 58.2% | 86% (active) | 97% (active) | 64% | 93% (active) | 98% (active) | 48.1% | 90% (active) | 98% (active) | 55.7% |
| Cc1ccc(S(=O)(=O)Oc2c([N+](=O)[O-])cc(C)cc2[N+](=O)[O-])cc1 | 29% | 54% | 96.6% (active) | 10% | 29% | 97.6% (active) | 14% | 21% | 98.2% (active) | -1% | 17% | 82.7% (active) | 5% | 34% | 94% (active) | 17% | 59% | 95.1% (active) |
| S=C(Nc1ccc(Br)c(Cl)c1)SCc1ccc2c(c1)OCO2 | 49% | 97% (active) | 88% (active) | 49% | 98% (active) | 88.9% (active) | 77% (active) | 98% (active) | 88.7% (active) | 50% | 98% (active) | 86.1% (active) | 76% (active) | 98% (active) | 88.2% (active) | 44% | 97% (active) | 87.4% (active) |
| COc1ccccc1NC(=O)/C(=C\N1C(=O)/C(=C/c2cc(OC)c(OC)c(OC)c2)SC1=S)C(C)=O | -11% | 9% | 46% | -12% | 14% | 13.4% | -8% | 35% | 74.2% (active) | -28% | 7% | 8.6% | -21% | -12% | 27.9% | -39% | 25% | 49.7% |
| Oc1ccc(-c2ccccc2)cc1O | 23% | 99% (active) | 76.1% (active) | 13% | 100% (active) | 82% (active) | 12% | 99% (active) | 89% (active) | -3% | 99% (active) | 1.55% | -6% | 99% (active) | 46.5% | 27% | 99% (active) | 81.4% (active) |
| CCCCCCCCCCCC(=O)OCCN(CCOC(=O)CCCCCCCCCCC)C(=O)COC(=O)CCCCCCCCCCC | -4% | 39% | 99.4% (active) | 1% | 94% (active) | 99.7% (active) | 3% | 92% (active) | 99.8% (active) | -2% | 81% (active) | 99.3% (active) | -2% | 60% | 60.4% | 1% | 86% (active) | 99.3% (active) |
| Oc1c2c(c(O)c3ncccc13)C1C=CC2CC1 (configuration not stated) | -5% | 99% (active) | 97.7% (active) | 0% | 99% (active) | 97.1% (active) | -5% | 98% (active) | 99.3% (active) | -25% | 98% (active) | 84.8% (active) | 2% | 99% (active) | 97.7% (active) | -4% | 99% (active) | 98.3% (active) |
| Cc1c(-c2ccccc2)ccnc1/C=N/NC(=S)Nc1ccccc1 | 1% | 39% | 89.2% (active) | 1% | 31% | 94% (active) | 4% | 88% (active) | 95.1% (active) | 1% | 23% | 92.1% (active) | -2% | 49% | 95.7% (active) | -5% | 59% | 93.8% (active) |
| CCCCCCCCCCn1cc[nH]c1=S | 47% | 99% (active) | 99% (active) | 47% | 99% (active) | 99.2% (active) | 72% (active) | 99% (active) | 99.3% (active) | 18% | 99% (active) | 98.8% (active) | 72% (active) | 99% (active) | 99.2% (active) | 59% | 98% (active) | 99.3% (active) |
| O=c1ccnc(Nc2ccc[nH]c2=S)[nH]1 | -2% | -11% | 3.2% | 0% | -7% | -3.3% | -1% | -7% | 46.2% | -3% | -23% | 1.4% | 4% | 1% | 8.85% | -3% | -16% | 1.85% |
| CCCCCCC(=O)OCCN(CCOC(=O)CCCCCC)C(=O)C(C)OC(=O)CCCCCC (configuration not stated) | 2% | 56% | 91.7% (active) | 4% | 19% | 85.4% (active) | 2% | 62% | 98.4% (active) | 1% | 18% | 66.2% | -1% | 66% | 98.2% (active) | -3% | 58% | 97.6% (active) |
| [Cl-].[La+3].[O-]/N=C(\c1ccccc1)c1ccccn1.[O-]/N=C(\c1ccccc1)c1ccccn1.[O-]/N=C(\c1ccccc1)c1ccccn1 | 42% | 63% | 63.3% | 25% | 60% | 40.2% | 31% | 68% | 43.2% | 21% | 34% | 43.5% | 42% | 90% (active) | 67.3% | 43% | 68% | 59.2% |
| NC(Cc1nn[nH]n1)C(=O)O (configuration not stated) | 3% | -15% | -13.2% | -6% | -10% | -5.95% | -16% | -15% | -42.8% | -11% | -6% | 22.4% | 10% | -13% | 0.95% | -18% | -6% | -23% |
| NC(=O)C(=CNc1nc(-c2ccc(Br)cc2)cs1)C(N)=O | -5% | 92% (active) | 99.5% (active) | -11% | 98% (active) | 99.5% (active) | -3% | 92% (active) | 99.5% (active) | -34% | 94% (active) | 98.9% (active) | -11% | 99% (active) | 99.5% (active) | -6% | 98% (active) | 99.3% (active) |
| CCOC(=O)/C(=C\c1ccc(Br)cc1)C(C)=O | 28% | 98% (active) | 92.5% (active) | 29% | 99% (active) | 94.2% (active) | 48% | 98% (active) | 93.5% (active) | 34% | 98% (active) | 92.5% (active) | 71% (active) | 99% (active) | 92.3% (active) | 70% (active) | 99% (active) | 91.7% (active) |
| C/C(=N\Nc1ccccn1)c1ccccn1 | 47% | 98% (active) | 98.8% (active) | 61% | 99% (active) | 98.7% (active) | 57% | 98% (active) | 99% (active) | 56% | 99% (active) | 97.3% (active) | 53% | 98% (active) | 49.9% | 60% | 98% (active) | 98.5% (active) |
